Each structure is given as a SMILES string. Records with an inconclusive call do not appear. Unmarked numbers belong to inactive results. Activity calls are given as the source filed them. The call rests on the fitted dose curve.
Potency means the concentration at half of the fitted maximal effect.

This test can be described thus: qHTS for Inhibitors of Cell Surface uPA Generation: Wild-type Protective Antigen (WT-PrAg) Counterscreen for Cherry-picked Compounds. On activity (protection): 0% is about no effect. Conditions: cells, WT protective antigen toxicity counterscreen; series mostly up to 115 µM; activity (protection): at the top concentration.
As to `CCCN1CCN(C2CCCCC2NS(=O)(=O)c2ccc(Cl)cc2)CC1` (stereo not given), the “activity (protection)” value is 9.95%.

Consider `CC(=O)[C@@]1(O)[C@H](C)CC2C3CC=C4CC(OP(=O)(O)O)CC[C@]4(C)C3CC[C@@]21C` (stereo not given in full), for which the “activity (protection)” value is 0.986%.

On to `COc1ccc2c(ccn2S(=O)(=O)c2ccccc2)c1`, for which the “activity (protection)” value is -2.44%.

For the compound `CCOc1cc(C)c(S(=O)(=O)N2CCCCC2)cc1C`, the “activity (protection)” value is -1.61%.

As to `CCC(CC)Nc1ccc(C(CC(N)=O)NC(=O)Cc2ccc(Br)cc2)cc1[N+](=O)[O-]` (stereo not given), the “activity (protection)” value is -2.11%.

For the compound `COc1ccc(Cc2nnc(Nc3ccc(C)cc3)o2)cc1OC`, the “activity (protection)” value was -0.388%.

Regarding `CC1(C)CC(=O)C=C(c2ccc3ccccc3c2)C1`, the “activity (protection)” value was 0.346%.

Turning to `Cc1cccc(N2CCN(Cc3ccc(Br)o3)CC2)c1C`, the “activity (protection)” value was 2.05%.

In the case of `COc1ccc(NS(=O)(=O)c2cc(NS(=O)(=O)c3cc(C(=O)O)ccc3OC)ccc2C)cc1`, the “activity (protection)” value is 0.066%.

`O=C1NCCN1C(=O)N(c1ccccc1)c1ccccc1`: the “activity (protection)” value was -0.281%.

With `COc1ccc(C2NC(=O)CCC2[N+](=O)[O-])c(OC)c1OC` (stereo not given), the “activity (protection)” value was -1.26%.

Take `COc1cc(N/C(N)=N/c2nc(C)cc(C)n2)cc(OC)c1`: the “activity (protection)” value was -2.15%.

Turning to `Cc1cc(C)n(C(=O)c2cccc([N+](=O)[O-])c2)n1`, the “activity (protection)” value is -1.85%.

As for `COC(=O)[C@]1(Cc2ccccc2)N[C@H](CN(C)C(=O)c2ccccc2)[C@@H]2C(=O)N(Cc3ccccc3)C(=O)[C@@H]21`, the “activity (protection)” value is 1.64%.

Regarding `Cc1ccc2c(c1)N(CC(=O)NCCCc1ccccc1)C(=O)c1cccnc1O2`, the “activity (protection)” value was 2.62%.

Take `C=CCOC(=O)C1=C[C@@H](c2coc3ccccc3c2=O)C[C@@H](OCc2ccc(CO)cc2)O1`: the “activity (protection)” value is -1.44%.

Take `CCSC1=NCCN1S(=O)(=O)c1ccc(Cl)cc1`: the “activity (protection)” value was -1.62%.

For `Nc1ccc(S(=O)(=O)c2ccccc2)nc1`, the “activity (protection)” value was -0.39%.

On to `CC(C)C(=O)Nc1nnc(SCc2cccc(F)c2)s1`, for which the “activity (protection)” value was -0.515%.

In the case of `Cc1oc(-c2ccccc2F)nc1CS(=O)(=O)CC(=O)NC1CCCC(C)C1C` (stereo not given), the “activity (protection)” value is 0.318%.

Take `CCOCc1nnc(NC(=O)C2CCN(C(=O)C3CC(=O)N(c4ccc(C)cc4)C3)CC2)s1` (stereo not given): the “activity (protection)” value is -1.11%.

For the compound `O=[N+]([O-])c1ccc(SCc2ccncc2)nc1`, the “activity (protection)” value was -0.691%.

In the case of `CCOc1ccc(C(=O)NCCO)cc1`, the “activity (protection)” value is -0.622%.

On to `COc1ccc([C@@H]2[C@@H]3C(=O)N(C(C)(C)C)C(=O)[C@@H]3[C@]3(C)C(=O)N(c4cccc(Cl)c4)C(=O)N23)cc1`, for which the “activity (protection)” value was 2.55%.

As to `CN(C)c1cccc(C(=O)N(C)C2CCCN(Cc3ccccc3F)C2)c1` (stereo not given), the Potency is 23.3 µM (active).

In the case of `Cc1cnc(CNC(=O)CC2C(=O)NCCN2Cc2ccccc2C(F)(F)F)cn1` (stereo not given), the “activity (protection)” value is 0.0975%.

Take `CCCCn1c(=NC(=O)c2ccco2)c(C(=O)OCC)cc2c(=O)n3cccc(C)c3nc21`: the “activity (protection)” value is 0.971%.

Turning to `O=S(=O)(c1ccc2nc(N3CCN(c4ccccc4)CC3)ccc2c1)N1CCCCC1`, the “activity (protection)” value is 2.08%.

In the case of `COc1ccc(NC(=O)CN2C(=O)CSc3ncccc32)cc1`, the “activity (protection)” value is 1.25%.

As for `COCc1c(C(=O)Nc2nc(C)cs2)oc2ccccc12`, the “activity (protection)” value was -2.04%.

Turning to `Cc1cccc(NC(=O)C2CCCN(S(=O)(=O)c3ccc4[nH]c(=O)ccc4c3)C2)c1` (stereo not given), the “activity (protection)” value is -1.13%.

Consider `CC(C)(C)OC(=O)NCCCCCNC(=O)c1[nH]cnc1C(=O)Nc1ccc(Cl)cc1`, for which the “activity (protection)” value was -1.37%.

Consider `Cn1c(SCC(=O)NNC(=O)c2ccc(Br)cc2)nnc1-c1cccnc1`, for which the “activity (protection)” value was -1.04%.

Take `O=C(O)CNC(=S)N(Cc1ccccc1)Cc1cccnc1`: the “activity (protection)” value is -0.77%.

Turning to `COc1cc(/C=N/NC(=O)c2ccncc2)ccc1O`, the “activity (protection)” value was 1.44%.

Take `CCOc1cc(C(=O)OCC(=O)c2cc(C)n(CC3CCCO3)c2C)ccc1OCC(=O)N1CCOCC1` (stereo not given): the “activity (protection)” value was -1.31%.

On to `COc1ccc(-c2cccc(-c3cc(=O)oc4cc(OC)c(OC)c(OC)c34)c2)cc1`, for which the “activity (protection)” value was -1.14%.

With `COc1ccccc1N1CCN(C(=O)CCC(=O)N2CCN(c3ccc(F)cc3)CC2)CC1`, the “activity (protection)” value was -1.42%.

Consider `COc1ccc(OC)c(NC(=O)C2CC2c2ccccc2)c1` (stereo not given), for which the “activity (protection)” value is -1.73%.

For the compound `CC(=O)Nc1ccc(NC(=O)CCCCCN2C(=O)c3ccccc3C2=O)cc1`, the “activity (protection)” value was -0.858%.

Values taken from PubChem BioAssay AID720518 (National Center for Advancing Translational Sciences (NCATS), 2013).
